Experimental data as given in PubChem BioAssay.
Calls of active or inactive are those of the source. How the calls were made is not given here.

Key:
[1] = tested on: Botulinum neurotoxin type F light chain protease (Clostridium botulinum); experiment: Clostridium botulinum type F light chain protease inhibitors, microsphere substrate cleavage, validation (AID 588459); details: multiplex microsphere protease substrate cleavage assay, flow cytometry; at 10 µM; active compounds read high
[2] = molecular target: Botulinum neurotoxin type A (Clostridium botulinum) (UniProt P0DPI0); experiment: BoNT/A light chain protease inhibitors, biochemical, multiplex microsphere flow cytometry, validation set (AID 588460); details: at 10 µM, active compounds read high
[3] = molecular target: Lethal factor (Bacillus anthracis) (UniProt P15917); experiment: Bacillus anthracis lethal factor inhibition, microsphere flow cytometry protease assay, validation at 10 µM (AID 588461); details: multiplex microsphere protease cleavage assay, active compounds read high

Measured: inhibition

Botulinum neurotoxin type A (Clostridium botulinum), sequence (P0DPI0 whole entry, looked up): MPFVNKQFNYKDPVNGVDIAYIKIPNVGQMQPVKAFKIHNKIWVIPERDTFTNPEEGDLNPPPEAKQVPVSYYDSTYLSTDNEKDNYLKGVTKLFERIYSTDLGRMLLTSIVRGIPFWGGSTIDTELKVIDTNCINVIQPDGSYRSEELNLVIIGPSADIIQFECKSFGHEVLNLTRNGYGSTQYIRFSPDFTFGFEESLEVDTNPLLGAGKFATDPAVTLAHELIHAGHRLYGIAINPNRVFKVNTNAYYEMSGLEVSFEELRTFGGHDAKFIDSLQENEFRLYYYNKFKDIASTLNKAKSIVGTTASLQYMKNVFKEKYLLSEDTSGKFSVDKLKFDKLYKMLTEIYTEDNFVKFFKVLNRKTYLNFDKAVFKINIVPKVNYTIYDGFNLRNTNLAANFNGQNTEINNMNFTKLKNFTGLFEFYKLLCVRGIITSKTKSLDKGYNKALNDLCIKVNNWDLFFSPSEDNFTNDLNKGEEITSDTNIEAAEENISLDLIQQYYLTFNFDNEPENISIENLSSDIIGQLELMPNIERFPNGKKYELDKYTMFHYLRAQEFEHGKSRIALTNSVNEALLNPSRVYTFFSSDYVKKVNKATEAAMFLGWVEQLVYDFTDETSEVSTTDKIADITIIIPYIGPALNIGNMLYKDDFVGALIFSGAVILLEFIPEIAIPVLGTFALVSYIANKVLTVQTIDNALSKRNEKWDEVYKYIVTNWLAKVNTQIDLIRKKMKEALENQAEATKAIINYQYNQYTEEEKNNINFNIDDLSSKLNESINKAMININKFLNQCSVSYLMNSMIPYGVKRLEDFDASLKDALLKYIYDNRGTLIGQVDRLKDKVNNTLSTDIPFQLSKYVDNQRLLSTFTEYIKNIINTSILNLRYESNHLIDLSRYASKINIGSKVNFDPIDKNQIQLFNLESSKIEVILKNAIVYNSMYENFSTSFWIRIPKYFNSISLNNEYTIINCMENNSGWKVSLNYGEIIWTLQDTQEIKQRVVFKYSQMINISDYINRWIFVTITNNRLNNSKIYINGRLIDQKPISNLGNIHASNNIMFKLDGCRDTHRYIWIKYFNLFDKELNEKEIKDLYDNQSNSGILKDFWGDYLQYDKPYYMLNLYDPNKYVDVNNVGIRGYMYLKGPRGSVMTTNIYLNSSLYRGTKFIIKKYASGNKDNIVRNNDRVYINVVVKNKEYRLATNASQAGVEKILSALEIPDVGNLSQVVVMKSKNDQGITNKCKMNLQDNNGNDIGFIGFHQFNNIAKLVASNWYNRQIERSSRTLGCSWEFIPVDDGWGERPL
Lethal factor (Bacillus anthracis), sequence (P15917 whole entry, looked up): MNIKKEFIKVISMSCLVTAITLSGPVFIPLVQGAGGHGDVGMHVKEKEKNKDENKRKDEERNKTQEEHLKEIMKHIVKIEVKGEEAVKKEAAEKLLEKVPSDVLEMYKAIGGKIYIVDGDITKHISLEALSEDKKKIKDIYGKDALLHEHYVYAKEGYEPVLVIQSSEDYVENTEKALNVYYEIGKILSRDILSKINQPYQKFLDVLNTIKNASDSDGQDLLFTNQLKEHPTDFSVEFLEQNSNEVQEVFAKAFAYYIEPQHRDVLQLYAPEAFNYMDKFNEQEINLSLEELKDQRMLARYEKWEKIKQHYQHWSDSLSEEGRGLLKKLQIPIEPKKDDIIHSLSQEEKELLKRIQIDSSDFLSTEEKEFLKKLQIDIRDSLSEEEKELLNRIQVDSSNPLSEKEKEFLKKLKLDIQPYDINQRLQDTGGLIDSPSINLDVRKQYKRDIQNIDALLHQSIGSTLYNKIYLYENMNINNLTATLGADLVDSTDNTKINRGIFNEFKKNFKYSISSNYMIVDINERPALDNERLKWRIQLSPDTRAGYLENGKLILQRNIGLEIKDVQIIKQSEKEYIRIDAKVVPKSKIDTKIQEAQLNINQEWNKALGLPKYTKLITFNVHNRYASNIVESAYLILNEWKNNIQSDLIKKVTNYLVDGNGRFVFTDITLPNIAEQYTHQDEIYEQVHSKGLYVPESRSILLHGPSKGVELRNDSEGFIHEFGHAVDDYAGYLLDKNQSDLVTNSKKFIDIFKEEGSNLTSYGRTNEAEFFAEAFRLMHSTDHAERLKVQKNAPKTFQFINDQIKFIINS

COc1cccc(OCc2nnc(-c3cccs3)o2)c1
inactive: [1] 1.2% | [2] -0.7% | [3] 1.3%

CN1CC2CCCC3(C1)C(=O)NC1(CCCCC1)N=C23 (stereo unspecified)
inactive: [1] 2.2% | [2] -0.6% | [3] -5.3%

CCCCC[C@H](O)/C=C/[C@@H]1[C@@H](C/C=C\CCCC(=O)O)[C@@H](O)C[C@H]1O
inactive: [1] -2.4% | [2] -1.9% | [3] -1.1%

CC(=O)SC1CC2=CC(=O)CCC2(C)C2CCC3(C)C(CCC34CCC(=O)O4)C12 (stereo unspecified)
inactive: [1] 0% | [2] 0.1% | [3] -5.9%

c1ccc(SSc2ccccc2)cc1
inactive: [1] 0.3% | [2] -1.5% | [3] -8.9%

Cc1cnc(C(=O)NCCc2ccc(S(=O)(=O)NC(=O)NC3CCCCC3)cc2)cn1
inactive: [1] 0.7% | [2] -0.2% | [3] -0.1%

CC(=O)N1c2ccccc2C(C)=CC1(C)C
inactive: [1] 2.3% | [2] -0.7% | [3] -8.5%

O=C(O)c1ccccc1O
inactive: [1] 0.4% | [2] -0.5% | [3] 2.3%

O=C(O)c1ccc(-c2ccc(O)c(F)c2)cc1
inactive: [1] -6.5% | [2] -1.7% | [3] 0.4%

CC1(C)c2ccccc2N2CC(=O)N(CC(N)=O)C21C (stereo unspecified)
inactive: [1] 1.5% | [2] -1.4% | [3] -5%

CC(=O)Oc1ccc2occ(/C=N/c3cc(=O)[nH]c(=S)[nH]3)c(=O)c2c1
inactive: [1] 2% | [2] 0.7% | [3] -4.2%

CCN(CCCCOC(=O)c1ccc(OC)c(OC)c1)C(C)Cc1ccc(OC)cc1 (stereo unspecified)
inactive: [1] -0.4% | [2] -2.7% | [3] -2.8%

Cc1nc(NC(CC(C)C)C(=O)O)c2nc(C)oc2n1 (stereo unspecified)
inactive: [1] 1.1% | [2] 1.1% | [3] -5.4%

COc1ccc(C2NC(=O)c3ccccc3O2)c(OC)c1OC (stereo unspecified)
inactive: [1] -2.1% | [2] -0.5% | [3] 2.9%

COc1ccc2c(c1OC)C(=O)OC2C1c2c(cc3c(c2OC)OCO3)CCN1C (stereo unspecified)
inactive: [1] 0.2% | [2] -0.4% | [3] 0.2%

COc1ccc(NS(=O)(=O)c2ccc(N)cc2)nn1
inactive: [1] 7.2% | [2] 2% | [3] -0.1%

O=c1ccc2c(o1)/C(=C/C=C(Cl)Cl)CCC2
inactive: [1] -0.9% | [2] -0.6% | [3] -2%

COc1ccc2[nH]c(CN3CCN(CC(C)C)C(CCO)C3)c(C)c2c1 (stereo unspecified)
inactive: [1] 2.4% | [2] 1.6% | [3] 3.1%

CC(C)CC(=O)Nc1ccc2oc(-c3ccncc3)nc2c1
inactive: [1] 1.4% | [2] 0.3% | [3] -2.1%

COc1cccc(CC(=O)NCC2COc3ccccc3O2)c1OC (stereo unspecified)
inactive: [1] -2.4% | [2] 0.4% | [3] 0.6%

CC(C(=O)O)c1ccc(N2Cc3ccccc3C2=O)cc1 (stereo unspecified)
inactive: [1] 1.4% | [2] -1.6% | [3] -4.3%

CC(=O)NC(NC(=S)N1CCCCCC1)C(Cl)(Cl)Cl (stereo unspecified)
inactive: [1] -2.7% | [2] -2.4% | [3] 5.4%

Cc1ccc2ncnc(NCCCCCC(=O)O)c2c1
inactive: [1] 1.7% | [2] -1.1% | [3] -4.7%

CCOC(=O)NN1C(=O)c2ccccc2NC1c1ccc(OC)c(OC)c1 (stereo unspecified)
inactive: [1] 1.5% | [2] -0.6% | [3] -2%

COc1ccc(CNC(=O)c2cc3c(=O)n4ccccc4nc3n(Cc3cccnc3)c2=N)cc1
inactive: [1] -1.2% | [2] 0.4% | [3] -1.9%

CC(C)OC(=O)CC1C(=O)NCCN1C(=S)NC(=O)c1cccs1 (stereo unspecified)
inactive: [1] 0.8% | [2] -1.7% | [3] -5.8%

O=C(NCCNc1ccc(Cl)cc1[N+](=O)[O-])c1cccnc1
inactive: [1] 0.4% | [2] -1.2% | [3] 2%
